Source: ChEMBL document CHEMBL1961873, “Compounds: GSK PKIS; Assays: Nanosyn kinase panel” (2012)

How the values were obtained:
[1] = target: High affinity nerve growth factor receptor (Homo sapiens) (UniProt P04629); conditions: at 1 µM;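 further: each value is the mean percent inhibition of TRKA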
[2] = target: BDNF/NT-3 growth factors receptor (Homo sapiens) (UniProt Q16620); conditions: at 0.1 µM
[3] = target: BDNF/NT-3 growth factors receptor (Homo sapiens) (UniProt Q16620); conditions: at 1 µM
[4] = target: NT-3 growth factor receptor (Homo sapiens) (UniProt Q16288); conditions: at 0.1 µM
Chain of NT-3 growth factor receptor (Homo sapiens) (Q16288 32-839 limits assumed): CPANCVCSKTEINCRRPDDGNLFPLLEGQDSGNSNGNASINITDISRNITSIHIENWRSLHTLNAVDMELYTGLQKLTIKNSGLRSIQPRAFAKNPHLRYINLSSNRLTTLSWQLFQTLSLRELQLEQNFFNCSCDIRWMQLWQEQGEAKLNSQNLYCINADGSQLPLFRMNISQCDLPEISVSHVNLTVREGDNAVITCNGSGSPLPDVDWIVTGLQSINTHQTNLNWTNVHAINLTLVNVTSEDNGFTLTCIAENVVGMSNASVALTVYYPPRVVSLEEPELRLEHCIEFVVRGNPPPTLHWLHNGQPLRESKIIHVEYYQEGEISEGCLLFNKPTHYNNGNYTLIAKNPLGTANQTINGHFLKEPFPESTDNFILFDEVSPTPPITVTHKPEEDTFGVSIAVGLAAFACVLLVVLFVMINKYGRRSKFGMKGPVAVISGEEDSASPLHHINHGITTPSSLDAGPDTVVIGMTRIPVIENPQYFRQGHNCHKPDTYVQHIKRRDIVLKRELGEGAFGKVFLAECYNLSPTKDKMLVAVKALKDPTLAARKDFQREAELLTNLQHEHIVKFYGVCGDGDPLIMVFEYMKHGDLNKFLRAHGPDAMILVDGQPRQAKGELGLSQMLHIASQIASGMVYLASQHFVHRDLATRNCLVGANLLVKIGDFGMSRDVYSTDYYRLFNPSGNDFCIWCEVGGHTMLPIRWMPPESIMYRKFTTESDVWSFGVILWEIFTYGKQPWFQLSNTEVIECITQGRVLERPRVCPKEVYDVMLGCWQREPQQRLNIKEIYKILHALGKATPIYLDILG

[5] = target: NT-3 growth factor receptor (Homo sapiens) (UniProt Q16288); conditions: at 1 µM
[6] = target: T1, Tyrosine-protein kinase TXK (Homo sapiens) (UniProt P42681); conditions: at 0.1 µM
T1 sequence (whole entry): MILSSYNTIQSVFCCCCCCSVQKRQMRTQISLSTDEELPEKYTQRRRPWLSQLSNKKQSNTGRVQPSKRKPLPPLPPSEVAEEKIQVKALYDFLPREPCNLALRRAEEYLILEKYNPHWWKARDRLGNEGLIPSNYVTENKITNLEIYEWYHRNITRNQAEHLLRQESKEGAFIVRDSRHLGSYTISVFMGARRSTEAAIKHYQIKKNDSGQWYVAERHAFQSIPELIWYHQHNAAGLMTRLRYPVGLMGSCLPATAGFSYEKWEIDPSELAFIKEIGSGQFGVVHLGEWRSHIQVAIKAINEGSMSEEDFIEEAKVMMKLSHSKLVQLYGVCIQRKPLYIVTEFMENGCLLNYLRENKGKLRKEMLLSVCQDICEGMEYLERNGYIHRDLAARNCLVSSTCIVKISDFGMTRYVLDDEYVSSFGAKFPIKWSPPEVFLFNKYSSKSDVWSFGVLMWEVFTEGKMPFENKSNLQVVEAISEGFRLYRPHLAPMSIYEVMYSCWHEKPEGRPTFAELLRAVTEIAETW

[7] = target: T1, Tyrosine-protein kinase TXK (Homo sapiens); conditions: at 1 µM
[8] = target: Non-receptor tyrosine-protein kinase TYK2 (Homo sapiens) (UniProt P29597); conditions: at 0.1 µM;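 further: each value is a mean of the inhibition readings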
[9] = target: T2, Dual specificity protein kinase TTK (Homo sapiens) (UniProt P33981); conditions: at 1 µM;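 further: reported figures are mean TTK inhibition at 1 µM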
T2 sequence (whole entry): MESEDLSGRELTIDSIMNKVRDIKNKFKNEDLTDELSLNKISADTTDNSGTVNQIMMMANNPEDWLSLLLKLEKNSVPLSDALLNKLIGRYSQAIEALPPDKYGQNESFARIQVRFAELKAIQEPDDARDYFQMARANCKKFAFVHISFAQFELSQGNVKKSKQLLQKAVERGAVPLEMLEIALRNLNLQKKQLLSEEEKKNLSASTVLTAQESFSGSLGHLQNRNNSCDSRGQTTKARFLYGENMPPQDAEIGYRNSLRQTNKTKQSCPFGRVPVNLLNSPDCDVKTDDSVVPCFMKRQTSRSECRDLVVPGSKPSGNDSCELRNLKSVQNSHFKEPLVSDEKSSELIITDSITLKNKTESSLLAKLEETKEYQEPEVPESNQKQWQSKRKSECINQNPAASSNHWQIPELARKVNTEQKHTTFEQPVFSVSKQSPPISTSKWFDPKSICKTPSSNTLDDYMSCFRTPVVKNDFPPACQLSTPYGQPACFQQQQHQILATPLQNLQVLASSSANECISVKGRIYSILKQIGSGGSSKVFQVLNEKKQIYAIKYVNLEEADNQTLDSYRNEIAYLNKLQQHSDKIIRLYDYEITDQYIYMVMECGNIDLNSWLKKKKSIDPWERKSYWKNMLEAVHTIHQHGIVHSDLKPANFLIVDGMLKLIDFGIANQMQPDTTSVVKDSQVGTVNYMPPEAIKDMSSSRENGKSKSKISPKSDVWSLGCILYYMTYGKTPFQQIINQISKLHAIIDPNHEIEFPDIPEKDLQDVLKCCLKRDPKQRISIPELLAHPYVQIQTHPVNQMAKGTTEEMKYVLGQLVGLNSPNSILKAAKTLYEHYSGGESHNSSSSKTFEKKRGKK

[10] = target: T3, Aurora kinase A (Homo sapiens) (UniProt O14965); conditions: at 0.1 µM
T3 sequence (whole entry): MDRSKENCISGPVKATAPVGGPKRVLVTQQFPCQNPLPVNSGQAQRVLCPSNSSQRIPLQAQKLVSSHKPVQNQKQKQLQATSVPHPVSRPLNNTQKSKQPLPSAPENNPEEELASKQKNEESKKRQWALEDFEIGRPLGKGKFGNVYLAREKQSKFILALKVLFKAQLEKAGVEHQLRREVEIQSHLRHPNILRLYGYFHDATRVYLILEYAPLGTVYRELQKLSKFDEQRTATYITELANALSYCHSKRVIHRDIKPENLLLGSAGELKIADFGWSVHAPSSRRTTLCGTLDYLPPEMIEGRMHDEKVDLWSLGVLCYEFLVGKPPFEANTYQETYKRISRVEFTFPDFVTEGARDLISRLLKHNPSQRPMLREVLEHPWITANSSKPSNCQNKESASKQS

[11] = target: T3, Aurora kinase A (Homo sapiens); conditions: at 1 µM
[12] = target: Aurora kinase B (Homo sapiens) (UniProt Q96GD4); conditions: at 0.1 µM
Chain of Aurora kinase B (Homo sapiens) (Q96GD4 whole entry): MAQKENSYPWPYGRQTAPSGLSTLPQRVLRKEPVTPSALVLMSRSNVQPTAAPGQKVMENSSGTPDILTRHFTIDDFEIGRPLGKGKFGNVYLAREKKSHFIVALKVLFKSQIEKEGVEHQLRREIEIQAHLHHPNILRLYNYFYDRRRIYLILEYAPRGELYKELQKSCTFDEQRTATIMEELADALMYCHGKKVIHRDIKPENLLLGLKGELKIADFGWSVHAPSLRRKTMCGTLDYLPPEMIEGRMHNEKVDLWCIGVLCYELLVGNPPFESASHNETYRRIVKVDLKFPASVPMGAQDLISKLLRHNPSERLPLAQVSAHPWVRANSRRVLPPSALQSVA

[13] = target: Aurora kinase B (Homo sapiens) (UniProt Q96GD4); conditions: at 1 µM
[14] = target: T4, Aurora kinase C (Homo sapiens) (UniProt Q9UQB9); conditions: at 0.1 µM
T4 sequence (whole entry): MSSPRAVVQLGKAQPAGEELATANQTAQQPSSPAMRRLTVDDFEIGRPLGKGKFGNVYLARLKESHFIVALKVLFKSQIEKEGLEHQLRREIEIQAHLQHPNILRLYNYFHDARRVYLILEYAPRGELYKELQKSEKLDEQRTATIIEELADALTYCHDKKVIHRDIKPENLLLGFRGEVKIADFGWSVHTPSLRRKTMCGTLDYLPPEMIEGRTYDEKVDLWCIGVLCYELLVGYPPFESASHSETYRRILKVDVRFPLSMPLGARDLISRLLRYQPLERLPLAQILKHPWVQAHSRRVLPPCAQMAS

[15] = target: T4, Aurora kinase C (Homo sapiens); conditions: at 1 µM
[16] = target: Serine/threonine-protein kinase 10 (Homo sapiens) (UniProt O94804); conditions: at 0.1 µM
Chain of Serine/threonine-protein kinase 10 (Homo sapiens) (O94804 whole entry, looked up): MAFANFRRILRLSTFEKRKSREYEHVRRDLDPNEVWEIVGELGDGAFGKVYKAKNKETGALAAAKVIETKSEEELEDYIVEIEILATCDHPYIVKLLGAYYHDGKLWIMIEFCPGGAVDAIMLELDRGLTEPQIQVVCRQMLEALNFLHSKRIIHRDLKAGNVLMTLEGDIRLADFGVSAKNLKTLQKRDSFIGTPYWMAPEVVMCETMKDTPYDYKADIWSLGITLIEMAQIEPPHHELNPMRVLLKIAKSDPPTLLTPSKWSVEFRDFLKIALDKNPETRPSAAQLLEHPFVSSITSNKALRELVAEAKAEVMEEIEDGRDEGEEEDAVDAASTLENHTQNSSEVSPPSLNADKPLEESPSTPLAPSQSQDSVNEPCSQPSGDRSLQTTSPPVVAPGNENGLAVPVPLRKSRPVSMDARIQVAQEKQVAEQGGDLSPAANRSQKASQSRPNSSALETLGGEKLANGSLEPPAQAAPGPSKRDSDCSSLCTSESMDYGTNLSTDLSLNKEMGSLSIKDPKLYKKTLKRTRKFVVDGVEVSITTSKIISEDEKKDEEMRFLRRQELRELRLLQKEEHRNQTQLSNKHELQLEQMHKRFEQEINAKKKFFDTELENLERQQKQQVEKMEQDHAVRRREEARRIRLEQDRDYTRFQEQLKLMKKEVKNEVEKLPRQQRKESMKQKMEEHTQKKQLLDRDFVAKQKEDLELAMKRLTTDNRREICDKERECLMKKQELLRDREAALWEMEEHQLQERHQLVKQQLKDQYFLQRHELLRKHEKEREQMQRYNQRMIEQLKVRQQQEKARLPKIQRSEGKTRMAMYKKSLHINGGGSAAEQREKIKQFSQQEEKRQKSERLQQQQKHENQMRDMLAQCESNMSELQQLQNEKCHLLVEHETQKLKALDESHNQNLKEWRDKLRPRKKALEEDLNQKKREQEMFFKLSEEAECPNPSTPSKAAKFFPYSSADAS

[17] = target: Serine/threonine-protein kinase 10 (Homo sapiens) (UniProt O94804); conditions: at 1 µM
[18] = target: T5, Mitogen-activated protein kinase kinase kinase kinase 2 (Homo sapiens) (UniProt Q12851); conditions: at 0.1 µM
T5 sequence (whole entry): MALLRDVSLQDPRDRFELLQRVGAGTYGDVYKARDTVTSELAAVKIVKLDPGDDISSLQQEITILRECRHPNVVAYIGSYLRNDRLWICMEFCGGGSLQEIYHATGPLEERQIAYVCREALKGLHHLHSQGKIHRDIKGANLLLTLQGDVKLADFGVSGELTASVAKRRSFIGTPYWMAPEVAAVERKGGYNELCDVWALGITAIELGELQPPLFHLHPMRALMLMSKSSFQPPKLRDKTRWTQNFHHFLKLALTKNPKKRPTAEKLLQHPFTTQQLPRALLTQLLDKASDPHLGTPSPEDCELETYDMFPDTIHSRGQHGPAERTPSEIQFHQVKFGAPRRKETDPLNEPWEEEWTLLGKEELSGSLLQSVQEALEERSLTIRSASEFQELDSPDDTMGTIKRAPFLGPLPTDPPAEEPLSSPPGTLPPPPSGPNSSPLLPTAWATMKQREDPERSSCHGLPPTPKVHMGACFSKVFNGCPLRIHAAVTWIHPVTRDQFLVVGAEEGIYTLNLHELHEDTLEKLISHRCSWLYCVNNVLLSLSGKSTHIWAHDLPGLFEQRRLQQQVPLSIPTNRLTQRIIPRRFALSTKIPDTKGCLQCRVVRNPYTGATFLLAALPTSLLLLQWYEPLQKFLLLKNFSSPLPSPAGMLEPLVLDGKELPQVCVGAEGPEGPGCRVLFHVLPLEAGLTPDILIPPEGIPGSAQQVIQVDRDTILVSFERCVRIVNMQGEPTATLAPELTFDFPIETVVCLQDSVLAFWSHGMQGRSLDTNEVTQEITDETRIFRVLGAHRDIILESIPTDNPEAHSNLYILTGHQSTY

[19] = target: T5, Mitogen-activated protein kinase kinase kinase kinase 2 (Homo sapiens); conditions: at 1 µM
[20] = target: Mitogen-activated protein kinase kinase kinase kinase 4 (Homo sapiens) (UniProt O95819); conditions: at 0.1 µM
Chain of Mitogen-activated protein kinase kinase kinase kinase 4 (Homo sapiens) (O95819 2-1239 limits assumed): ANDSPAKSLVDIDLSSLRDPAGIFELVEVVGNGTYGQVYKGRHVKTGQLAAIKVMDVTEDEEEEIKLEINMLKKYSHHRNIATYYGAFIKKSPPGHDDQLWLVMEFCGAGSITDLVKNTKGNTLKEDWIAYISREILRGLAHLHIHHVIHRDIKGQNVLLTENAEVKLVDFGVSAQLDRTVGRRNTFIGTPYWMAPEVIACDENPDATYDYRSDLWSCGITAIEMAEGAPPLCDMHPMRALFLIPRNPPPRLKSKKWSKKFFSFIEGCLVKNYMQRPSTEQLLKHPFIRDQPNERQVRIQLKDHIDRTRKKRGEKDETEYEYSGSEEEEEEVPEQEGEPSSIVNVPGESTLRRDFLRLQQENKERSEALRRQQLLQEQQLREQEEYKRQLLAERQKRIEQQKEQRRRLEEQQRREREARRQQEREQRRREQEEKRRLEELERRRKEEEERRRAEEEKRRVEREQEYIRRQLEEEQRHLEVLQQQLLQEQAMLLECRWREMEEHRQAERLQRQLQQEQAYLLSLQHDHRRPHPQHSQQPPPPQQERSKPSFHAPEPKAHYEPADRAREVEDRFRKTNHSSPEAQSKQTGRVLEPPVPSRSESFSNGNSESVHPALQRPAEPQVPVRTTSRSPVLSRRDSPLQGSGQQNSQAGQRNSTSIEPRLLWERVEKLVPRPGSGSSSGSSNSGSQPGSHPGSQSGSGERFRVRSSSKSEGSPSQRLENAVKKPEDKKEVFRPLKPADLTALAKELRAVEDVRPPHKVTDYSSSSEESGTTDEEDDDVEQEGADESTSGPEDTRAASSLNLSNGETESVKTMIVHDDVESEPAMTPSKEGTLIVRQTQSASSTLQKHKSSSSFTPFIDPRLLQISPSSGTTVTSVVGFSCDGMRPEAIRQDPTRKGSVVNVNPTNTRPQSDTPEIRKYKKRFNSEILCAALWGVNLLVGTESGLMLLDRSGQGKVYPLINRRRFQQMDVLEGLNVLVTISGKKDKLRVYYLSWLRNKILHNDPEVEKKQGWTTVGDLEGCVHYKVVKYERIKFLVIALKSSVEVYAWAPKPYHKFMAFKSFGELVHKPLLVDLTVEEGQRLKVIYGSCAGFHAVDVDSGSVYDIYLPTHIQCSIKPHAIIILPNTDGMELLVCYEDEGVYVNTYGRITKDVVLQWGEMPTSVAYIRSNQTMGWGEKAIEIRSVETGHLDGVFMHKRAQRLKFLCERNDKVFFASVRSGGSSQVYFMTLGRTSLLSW

Chain of High affinity nerve growth factor receptor (Homo sapiens) (P04629 33-796 limits assumed): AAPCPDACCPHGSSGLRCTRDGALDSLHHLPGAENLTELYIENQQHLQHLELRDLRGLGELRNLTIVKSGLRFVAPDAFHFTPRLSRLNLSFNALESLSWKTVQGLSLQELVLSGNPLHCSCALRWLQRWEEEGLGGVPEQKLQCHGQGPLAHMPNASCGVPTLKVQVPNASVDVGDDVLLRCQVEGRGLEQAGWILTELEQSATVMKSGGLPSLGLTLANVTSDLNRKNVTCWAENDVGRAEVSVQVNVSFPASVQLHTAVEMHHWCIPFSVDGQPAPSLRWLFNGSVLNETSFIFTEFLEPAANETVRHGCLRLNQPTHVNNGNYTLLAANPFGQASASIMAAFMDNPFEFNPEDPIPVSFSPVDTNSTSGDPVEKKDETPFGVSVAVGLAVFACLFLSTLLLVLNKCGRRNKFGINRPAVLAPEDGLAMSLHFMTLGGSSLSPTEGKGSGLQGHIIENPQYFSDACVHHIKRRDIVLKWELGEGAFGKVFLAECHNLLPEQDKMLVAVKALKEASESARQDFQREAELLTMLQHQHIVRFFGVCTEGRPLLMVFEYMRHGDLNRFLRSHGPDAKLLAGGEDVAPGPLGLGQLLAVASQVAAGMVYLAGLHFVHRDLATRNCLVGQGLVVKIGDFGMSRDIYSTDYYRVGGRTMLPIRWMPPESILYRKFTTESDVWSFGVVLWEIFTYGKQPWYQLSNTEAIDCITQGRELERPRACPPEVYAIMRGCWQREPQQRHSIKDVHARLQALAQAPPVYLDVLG
Chain of BDNF/NT-3 growth factors receptor (Homo sapiens) (Q16620 32-822 limits assumed): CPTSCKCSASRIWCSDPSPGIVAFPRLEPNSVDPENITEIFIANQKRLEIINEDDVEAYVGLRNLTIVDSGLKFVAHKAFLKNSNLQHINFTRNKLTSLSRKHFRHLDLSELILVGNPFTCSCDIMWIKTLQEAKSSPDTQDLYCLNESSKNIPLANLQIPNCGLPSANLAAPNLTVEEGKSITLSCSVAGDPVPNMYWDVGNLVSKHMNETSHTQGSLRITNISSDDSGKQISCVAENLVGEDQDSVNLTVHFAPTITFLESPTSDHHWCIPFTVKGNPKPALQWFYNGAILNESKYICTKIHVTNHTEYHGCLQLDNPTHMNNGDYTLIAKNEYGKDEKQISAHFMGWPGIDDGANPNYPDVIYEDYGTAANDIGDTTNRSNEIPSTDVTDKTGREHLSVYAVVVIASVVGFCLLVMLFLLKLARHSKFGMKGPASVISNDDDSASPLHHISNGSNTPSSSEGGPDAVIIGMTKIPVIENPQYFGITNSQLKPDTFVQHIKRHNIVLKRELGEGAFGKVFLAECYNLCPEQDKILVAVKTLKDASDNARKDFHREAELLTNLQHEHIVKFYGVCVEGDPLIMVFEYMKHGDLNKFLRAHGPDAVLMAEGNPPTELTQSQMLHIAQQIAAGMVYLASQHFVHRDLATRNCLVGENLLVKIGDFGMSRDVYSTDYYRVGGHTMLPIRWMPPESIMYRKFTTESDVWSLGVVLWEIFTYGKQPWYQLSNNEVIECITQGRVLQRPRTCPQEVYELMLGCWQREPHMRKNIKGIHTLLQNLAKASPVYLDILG

SMILES	inhibition [1] [%]	inhibition [2] [%]	inhibition [3] [%]	inhibition [4] [%]	inhibition [5] [%]	inhibition [6] [%]	inhibition [7] [%]	inhibition [8] [%]	inhibition [9] [%]	inhibition [10] [%]	inhibition [11] [%]	inhibition [12] [%]	inhibition [13] [%]	inhibition [14] [%]	inhibition [15] [%]	inhibition [16] [%]	inhibition [17] [%]	inhibition [18] [%]	inhibition [19] [%]	inhibition [20] [%]
Cc1ccc2c(c1)/C(=N/Nc1ccc(S(N)(=O)=O)cc1)C(=O)N2	11.8	3.81	31.2	4.95	39.2	1.24	3.92	1.2	33.2	2.87	27.8	1.05	7.36	1.16	23.6	0.32	3.53	1.01	4.98	27.3
OCc1ccc(-c2nc(-c3ccccn3)c(-c3ccc4c(c3)OCO4)[nH]2)cc1	3.45	3.16	1	4.37	3	6.42	12.5	-1.9	9.01	4.4	11	6.24	11.7	3.67	12.5	6.01	4.97	1.15	2.87	5.21
O=C1Nc2ccc(-c3cccnc3)cc2C1=Cc1cc(Br)c(O)c(Br)c1	12.8	2.93	12.2	4.91	24.1	2.22	6.14	0.81	7.48	15.5	88.3	4.87	16	2.6	31.7	3.55	3.51	1.24	2.93	69.3
Cc1ccc(C(=O)NC2CC2)cc1-c1ccc2[nH]ncc2c1	-1.16	-1.91	-0.53	-1.71	0.33	-2.22	0.71	0.52	-6.13	-3.2	-1.72	-2.69	-0.44	-3.29	0.5	-0.03	-1.42	-1.74	5.05	-2.51
COc1cc2ncn(-c3cc(OCc4ccccc4S(C)(=O)=O)c(C#N)s3)c2cc1OC	18.8	15	57.2	12.9	56.1	10.8	42.5	-7.35	11.1	12.4	77.2	28.2	73.6	17.7	93.8	35.5	71.7	8.65	41.3	57.5
ON=C1CCc2cc(-c3nc(C4CCNCC4)[nH]c3-c3ccncc3)ccc21	-1.26	-0.05	-1.18	-1.73	-0.26	1.85	2.25	-1.08	2.17	-0.5	2.73	0.1	3.15	-0.7	10.1	19.7	63.6	1.74	4.29	3.95
COc1cc2ncnc(Nc3ccc4c(cnn4Cc4ccccc4)c3)c2cc1OC	2.18	2.13	3.38	1.5	2.59	0.73	4.56	-1.09	13.2	1.22	7.82	3.48	15	1.9	23.7	0.29	14.2	1.57	1.51	8.32
CN(C)CCCn1c(-c2nonc2N)nc2cnccc21	3.29	-0.15	3.55	-0.01	3.2	3.61	4.3	-2.99	0.63	3.15	6.09	3.93	4.46	0.95	6.01	3.09	6.11	2.05	4.37	5.05
C[C@@H](Oc1cc(-n2cnc3ccc(OC[C@@H](O)CO)cc32)sc1C(N)=O)c1ccccc1Cl	3.73	1.11	14.7	3.59	29.4	0.37	3.1	3.13	1.94	-0.94	2.13	0.7	1.36	-1.38	-2.42	48.1	85.7	3.67	16.4	-0.19
CCn1c(-c2nonc2N)nc2ccc(F)cc21	2.84	4.03	4.23	3.74	4.75	1.94	0.47	-3.66	11.6	3.17	4.08	1.24	7.81	1.48	-2.72	9.56	13.5	1.16	2.01	4.2
Cc1cc(O)cc(C)c1/C=C/c1cncc(C(=O)N(C)C)c1	2.43	1.59	0.08	2.73	1.59	2.92	3.74	-1.5	4.52	2.58	13.3	7.28	14.7	3.08	2.63	3.87	7.88	2.39	6.67	6.12
